In publication PMC5540273 (PLoS ONE, 2017):

Columns and labels:
Conditions in all cases: concentration: 1 μM, replicates: in singlicate; n = 1
[1] = system: EPHB3
[2] = system: EPHB4
[3] = system: EPHB6
[4] = system: ERBB2
[5] = system: ERBB3
[6] = system: ERBB4
[7] = system: T1, ERK1
T1 construct: gene MAPK3

[8] = system: T2, ERK2
T2 construct: gene MAPK1

[9] = system: T3, ERK3
T3 construct: gene MAPK6

[10] = system: T4, ERK4
T4 construct: gene MAPK4
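Further: KINOMEscan kinase panel screen.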

SMILES | %Inh [1] | %Inh [2] | %Inh [3] | %Inh [4] | %Inh [5] | %Inh [6] | %Inh [7] | %Inh [8] | %Inh [9] | %Inh [10]
CCCNC(=O)Nc1ccc(Oc2ncnc3ccn(C)c23)cc1 | 0% | 0% | 5% | 33% | 1% | 4% | 0% | 0% | 2% | 0%
Nc1n[nH]c2ncc(-c3ccccc3)cc12 [SB-517081] | 9% | 9% | 39% | 24% | 0% | 0% | 3% | 0% | 0% | 23%
Cn1c(=O)c(F)c(Nc2ccc(I)cc2F)c2c(=O)n(OC[C@H](O)CO)cnc21 | 17% | 32% | 0% | 0% | 41% | 3% | 0% | 8% | 9% | 7%
Cc1ccc(-c2ccc3c(ccc4sc5c(c43)NC[C@@H](C)N=C5N(C)C)n2)cn1 | 0% | 0% | 15% | 8% | 0% | 3% | 0% | 0% | 1% | 14%
